The list is not random: actives were taken first. Their share in the collection is about 2.1%.
TDP-43 yeast inh: TDP-43 toxicity inhibition in yeast; Potency, µM (doses to about 46.1 µM), for inactives: top-dose growth rescue (activation), most hits filed as activators; 410,000 compounds, 1.8% hits; TDP-43 expressing yeast growth rescue, BacTiter-Glo, 24 h; further: % of control where 0% means no effect; nearly all actives have a fitted effect of over 50% in size
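Cell-based yeast growth screen: TDP-43 expression induced in galactose, inoculum OD600=0.02 after raffinose pregrowth to mid-log. Read-out BacTiter-Glo luminescence at 24 hr, 30 deg C; inhibition of toxicity seen as signal increase.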
FUS suppressor: rescues growth of FUS-expressing yeast; S. cerevisiae FUS-expressing, growth rescue, OD600, 24 h; AID 1347120; Potency, µM (top dose mostly 76.6 µM), actives largely listed as activators; 390,000 compounds, 0.24% hits;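 further: plate controls were DMSO vehicle for no effect and reference control for full effect; nearly all actives have a fitted effect of over 55% in size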
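Restored growth of FUS-toxic S. cerevisiae, read as 600 nm absorbance after 24 h at 30C in galactose medium (starting OD 0.005). Controls CP55940 and DMSO.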
aSyn yeast inh: rescues yeast growth from alpha-synuclein toxicity; AID 652106; Yeast expressing alpha-synuclein, growth rescue, BacTiter-Glo, 24 h; Potency, µM (titrated, usually from 46.1 µM), inactives show top-dose growth rescue (activation), actives largely listed as activators; 370,000 compounds, 0.14% hits; further: % of control where 0% means no effect; nearly all actives have a fitted effect of over 65% in size
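Screening used galactose-induced yeast with toxic alpha-synuclein levels, exposed to compound for 24 hr at 30 deg C. Cell growth, read with BacTiter-Glo luminescence, gave the measured signal.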
Abeta yeast res: A-beta toxicity reversal in yeast | yeast expressing A-beta42, growth rescue, OD600, 48 h; response scale: 0% DMSO, 100% iron-clioquinol control | Potency, µM (top dose mostly 46.1 µM), usual class: activators | 410,000 compounds, 0.063% hits | AID 1347071; further: nearly all actives have a fitted effect of over 55% in size
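Yeast A-beta toxicity model in growth medium with pinned compounds, 48 h at 30 C; growth read as absorbance at 600 nm. Normalized to FeCl3/clioquinol equimolar mix (positive) and DMSO (negative).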
Numbers without * were called inactive; i = inactive; ? = inconclusive; · = no result given; ! = not confirmed by another sample; [ ] = another dose, or the depositor's remark. The call rests on the fitted dose curve; in most records, active means well fitted curve in the direction sought with a large enough effect; inconclusive means small, poorly fitted or top-dose-only effect, or another doubt; inactive means no such curve, though single readings can be large; an effect the other way counts as inactive or inconclusive. Potency means the concentration at half of the fitted maximal effect.

SMILES	TDP-43 yeast inh	FUS suppressor	aSyn yeast inh	Abeta yeast res
Cc1cccc(CSCCNC(=S)Nc2ccccc2)c1	15.8µM*	·	-2.7%	i
CCOC(=O)c1cccc(N2C(=O)c3ccccc3S2(=O)=O)c1	11.2µM*	i	·	i
O=[N+]([O-])c1ccc(N2CCN(C(=S)NCc3ccc(Cl)cc3)CC2)cc1	?	i	23.4%	5.62µM*
COc1cc(C(=O)Nc2ccc3oc(-c4ccc(C)c(Br)c4)nc3c2)cc(OC)c1OC	10µM*	i	·	i
COc1cc(C2C(C(=O)c3cc4ccccc4o3)=C(O)C(=O)N2CCN2CCOCC2)ccc1OCCC(C)C (configuration not stated)	11.2%	28.2µM*	3.3%	i
S=c1nc(-c2cc(Cl)ccc2Cl)[nH][nH]1	?	i	-2.2%	17.8µM*
C=CCNC(=O)c1ccc(CSc2nc3ccccc3s2)cc1	17.8µM*	i	-3.9%	i
Cc1ccc(Cc2c[nH]c(=S)s2)cc1	11.2µM*	i	0.8%	i
Cc1ccccc1CN1CCCCC(NC(=O)c2ccccc2F)C1=O (configuration not stated)	·	i	·	·
COc1ccc(/C=N/NC(=O)c2ccn[nH]2)cc1COc1ccc([N+](=O)[O-])c(C)c1	25.1µM*	i	28.6%	i
CCN(CC(=O)Nc1ccc(NC(C)=O)cc1)C(=O)/C=C/c1cn(-c2ccccc2)nc1-c1ccc(C)cc1	16.3%	31.6µM*	2.8%	i
COc1ccc(CC(=O)Nc2c(C(N)=O)oc3ccccc23)cc1OC	-4.8%	i	6.3%	i
CCOc1cccc(-c2nn3c(-c4cccc(C)c4)nnc3s2)c1	·	i	·	·
COc1ccc(-c2noc(=O)n2Cc2ccccc2Cl)cc1	20µM*	i	4.4%	i
COC(=O)/C=C1\S/C(=N\N=C\CC(=O)OC)NC1=O	-7.1%	31.6µM*	-10.7%	?
Cc1ccc(C(=O)c2cn(Cc3ccccc3)c3nc(C)ccc3c2=O)cc1	11.2µM*	i	·	i
CC(=O)CC[C@H]1CC[C@]2(CCCN(C(=O)c3ccco3)C2)O1	·	i	·	·
CC(C)c1ccc(NC(=O)N2CCOCC2)cc1	5.6%	i	-9.6%	i
O=c1[nH]/c(=C/c2ccc3c(c2)OCO3)c(=O)[nH]/c1=C\c1ccc2c(c1)OCO2	·	·	-3.2%	·
COc1ccc(OC)c(C2=NS(=O)(=O)N(C)C(C(=O)Nc3ccc(F)cc3F)=C2)c1	35.5µM*!	i	-2.4%	i
Clc1ccccc1Nc1nc(-c2cccnc2)cs1	6.3%	i	-9.0%	i
O=S(=O)(NCCc1csc(-c2ccc(C(F)(F)F)cc2)n1)c1ccc2c(c1)OCCO2	25.1µM*	i	-1.4%	?
O=C(O)c1cccc2c1C(=O)c1ccc(-c3ccc(F)cc3OCc3ccccc3)cc1S2(=O)=O	20.8%	i	1.7%	i
O=C(Nc1ccc(Cl)c([N+](=O)[O-])c1)c1ccncc1	-4.6%	·	-0.4%	i
CC(O)(c1ccccc1)c1nc(/C=C/c2ccccc2)cs1 (configuration not stated)	35.5µM*	i	-26.7%	i
SMILES	TDP-43 yeast inh	FUS suppressor	aSyn yeast inh	Abeta yeast res
Cc1cccc(N2CCN(S(=O)(=O)c3cccc4nonc34)CC2)c1C	28.2µM*	·	2.7%	i
O=C(N/N=C/c1cccc([N+](=O)[O-])c1O)c1cccs1	27.5%	·	7.94µM*	i
CC(C)CC(=O)NC(=S)Nc1ccc(N2CCN(C(=O)c3cccs3)CC2)cc1	17.8µM*	i	-4.1%	i
Cc1nc2c(O)c3c(c(O)c2nc1C)C1C=CC3CC1	12.6µM*	·	8.1%	i
COc1ccc(-n2nnnc2-c2cccc(OC)c2)cc1	12.6µM*	i	2.2%	i
CN(C)c1nc(OCCOC(=O)COc2ccc(Cl)cc2Cl)nc(N(C)C)n1	-9.1%	?	-1.3%	i
Cc1nc(N2CCN(C(=O)COc3ccccc3)CC2)c2c(C)c(C)sc2n1	15.8µM*	i	-1.7%	i
N#Cc1ccc(Cn2c(-c3ccc(F)cc3)noc2=O)cc1	·	i	0.6%	i
COc1ccc2c(c1)CCc1sc(NC(=O)c3ccco3)nc1-2	20µM*	i	-7.2%	i
FC(F)(F)c1nnc2c(Sc3ccccc3)nc3ccccc3n12	26.2%	i	-7.0%	i
CCC(=O)Nc1nc(-c2ccccc2)ns1	8.91µM*	i	·	i
COc1ccccc1NC(=O)c1cccc(S(=O)(=O)N2CCCCCC2)c1	35.5µM*	i	·	i
CC1=C(C(=O)N2CCOCC2)CC(CC(=O)NC2CC2)C(=O)N1Cc1ccc(C(C)(C)C)cc1 (configuration not stated)	0.6%	i	-3.2%	i
COc1ccc2cc3cc(C(=O)NCCN4CCN(Cc5ccccc5)CC4)oc3nc2c1	9.4%	i	-0.8%	i
O=S1(=O)c2ccc(N3CCC[C@@H]3CO)cc2O[C@@H]2CCN1C2	·	i	·	·
O=C(NC1CC1)C1Nc2ccc(OC(F)(F)F)cc2C2C=CCC12 (configuration not stated)	4.6%	i	-7.4%	i
Cc1ccccc1CN1CCc2c(OCC(=O)N3CCCc4ccccc43)cccc2C1=O	12.6µM*	i	11.2%	i
Cc1ccccc1C1CCC2(CC1)CCN(CC[C@@H](O)c1ccccc1)C2=O (some centres not stated)	·	i	·	·
CCOc1ccc(Nc2nc(N)c(C(=O)c3ccccc3Cl)s2)cc1	35.5µM*	i	·	i
Cc1cc(NC(=O)c2ccc(Cl)cc2Cl)n(-c2ccccc2)n1	20µM*	i	-4.6%	i
CNC(=O)c1c(NC(=O)c2cccc(C)c2)sc2c1CCC2	14.1µM*	i	-8.3%	i
O=C(CC1C(=O)OCCN1Cc1ccccc1)Nc1cccc(C(F)(F)F)c1 (configuration not stated)	17.8µM*	i	·	i
COC(=O)c1cccc(CN2C(=O)SC(Nc3ccccc3C)C2=O)c1 (configuration not stated)	?	i	·	i
CC(C)(C)C1=Nn2c(nnc2-c2ccc(C(C)(C)C)cc2)SC1	·	i	·	·
CCOC(=O)c1sc(NNC(=O)c2ccc(C)cc2)nc1C	-17.2%	i	-3.0%	i
CC(C)c1ccc(Nc2ncnc3onc(-c4ccc(F)cc4)c23)cc1	15.1%	?	·	i
N#C/C(=C\c1ccccc1)C(=O)NC1CC1	?	i	9.0%	?
COc1ccccc1CNC(=O)COc1ccccc1C	?	i	-1.0%	i
